# Where “and” joins values, the source holds several entries; their conditions need not be identical. Equal entries are not always repeated. Inconclusive results are not listed. Unmarked numbers belong to inactive results. Calls of active or inactive are those of the source. The call rests on the fitted dose curve.
# Molecular target: Muscarinic acetylcholine receptor M1 (Homo sapiens) (UniProt P11229)
# Experiment: Cholinergic receptor muscarinic 1 (CHRM1) small molecule antagonists, cell-based qHTS assay (AID 1963588); further: nearly all actives have a fitted effect of over 40% in size
# Conditions: CHRM1-CHO antagonist mode, calcium flux fluorescence; series mostly up to 61.5 µM; activity, negative = inhibition: at the top concentration
# Text: National Center for Advancing Translational Sciences [NCATS]
# Division of Preclinical Innovation [DPI]
# U.S. Environmental Protection Agency [EPA]
# National Institutes of Environmental Health Sciences [NIEHS]
# National Toxicology Program [NTP]
# U.S. Food and Drug Administration [FDA]
# The CHRM1 is a muscarinic receptor. This receptor plays a crucial role in learning and memory processes and has long been identified as a promising therapeutic target for the improvement of cognitive decline in Alzheimer's disease (AD). The CHRM1-CHO cell line stably expressing human muscarinic acetylcholine receptor M1 (CHRM1) can be used for screening agonists and antagonists of interactions between CHRM1 and its ligands. The CHRM1-CHO Calcium Flux Assay is a homogeneous fluorescence-based assay for detecting the intracellular calcium level using FDSS kinetic plate reader system.
# Tox21 Assay Protocol Summary:
# CHRM1-CHO cells were dispensed at 1000 cells/3uL/well in 1536-well black-clear bottom plates using a Multidrop Dispenser. After the assay plates were incubated at a 37 C/5% CO2 incubator for 18 h, 3 uL of Dye Loading Buffer was transferred to the assay plate by a Flying Reagent Dispenser. The assay plates were incubated at 37 C for 1h. For antagonist mode, 23 nL of compounds dissolved in DMSO, positive controls or DMSO only was transferred to the assay plate by a pin tool. After 5 min incubation at room temperature, 1.5 uL of acetylcholine at 50nM was added to each well. The fluorescence intensity in the plates was measured using FDSS 7000EX kinetic plate reader for 3 min at 1 sec intervals. Each test compound was measured at 15 concentrations in three independent runs.
# On the % scale 0 is the no-effect control and ±100 the full control effect; potency means the concentration at half of the fitted maximal effect.
# Muscarinic acetylcholine receptor M1 (Homo sapiens), sequence (P11229 whole entry, looked up): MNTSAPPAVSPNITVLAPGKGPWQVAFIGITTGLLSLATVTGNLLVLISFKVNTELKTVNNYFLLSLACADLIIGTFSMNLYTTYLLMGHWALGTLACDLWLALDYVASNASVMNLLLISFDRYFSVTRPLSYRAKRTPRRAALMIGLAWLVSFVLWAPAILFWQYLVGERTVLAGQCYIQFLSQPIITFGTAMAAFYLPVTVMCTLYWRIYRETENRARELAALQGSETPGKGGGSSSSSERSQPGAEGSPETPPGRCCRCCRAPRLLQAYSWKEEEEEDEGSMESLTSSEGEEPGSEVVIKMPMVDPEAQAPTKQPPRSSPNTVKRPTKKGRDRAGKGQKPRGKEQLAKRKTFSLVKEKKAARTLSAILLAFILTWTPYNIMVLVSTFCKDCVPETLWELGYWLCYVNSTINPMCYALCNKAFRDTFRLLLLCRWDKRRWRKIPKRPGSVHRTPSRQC
Compound,"activity, negative = inhibition",Potency
O=C(O)c1cccnc1C(=O)O,-3.65%,
CCCCCCCOC(=O)c1ccccc1C(=O)OCCCCCCC,-1.38%,
CCCCCCCCCCCCCCCC(=O)OC,-19.7% [at 12.6 µM],
CCCCCCCN,3.96%,
Cc1ccc(C(C)c2ccc(C)c(C)c2)cc1C,8.11%,
NCCc1ccc(O)c(O)c1,,inactive
CC(=O)CC(=O)Nc1ccccc1,,inactive
Cc1nc2ccccc2s1,11.8%,
CC(C)(c1cc(Br)c(O)c(Br)c1)c1cc(Br)c(O)c(Br)c1,12.4%,
CCC(COC(=O)CCS)(COC(=O)CCS)COC(=O)CCS,4.96%,
COc1cccc(OC)c1C(=O)N[C@@H]1C(=O)N2[C@@H]1SC(C)(C)[C@@H]2C(=O)O,14.1% [at 28.3 µM],
C=CC(=O)NCOCCCC,,inactive
CCN1CCCC(OC(=O)C(c2ccccc2)c2ccccc2)C1 (stereo not given),,4.1 µM (active)
CCOc1c(N2CCOCC2)cnn(C)c1=O,1.7% [at 28.3 µM],
CN1N=C(C(N)=O)CCC1=O,14.5% [at 28.3 µM],
C/C(Cl)=C/CCl,-8.61%,
CCOC(=S)SSC(=S)OCC,-19.1%,
CCCCc1ccc2cccc(S(=O)(=O)O)c2c1,12.1%,
Cc1cc(C)c(N)c(Cl)c1,-16.5%,
CC(C)(C)NCC(O)COc1ccccc1OCC1CCCO1 (stereo not given),4.67% [at 28.3 µM],

Compound,"activity, negative = inhibition",Potency
CCc1ccccc1O,,inactive
CCCCCCCCCOS(=O)(=O)O,20.7%,
CO[C@@]1(NC(=O)CSC[C@@H](N)C(=O)O)C(=O)N2C(C(=O)O)=C(CSc3nnnn3C)CS[C@@H]21,0.193% [at 28.3 µM],
CCCCCCCCCCCCCCCC[N+](C)(C)CC,,422 nM (active) and 65 nM (active)
COc1ccc(Cl)cc1C,-21.6%,
CCCCCCCCCOCC1CO1 (stereo not given),9.78%,
O=C(O)Cc1ccc(CCNS(=O)(=O)c2ccc(Cl)cc2)cc1,-5.09% [at 28.3 µM],
Cc1cc(C)c(S(=O)(=O)O)cc1N=Nc1cc(S(=O)(=O)O)c2ccccc2c1O,-12.5%,
Cc1cccc(C)c1[N+](=O)[O-],,inactive
CCO[Si](OCC)(OCC)c1ccccc1,6.9%,
COc1ccc(OC)c(C(O)CNC(=O)CN)c1 (stereo not given),,inactive
Oc1cccc2ccccc12,,inactive
CC(C)[C@@H]1CC[C@@H](C)CC1=O,,inactive
CC(=O)CC/C=C(\C)CC/C=C(\C)CC/C=C(\C)CCC=C(C)C,-4.18% [at 28.3 µM],
CN(C)CCOC(c1ccc(Cl)cc1)c1ccccn1 (stereo not given),,4.6 µM (active)
O=C(O)CCc1ccccc1,-4.7%,
CC(=O)Nc1ccc(C)cc1,13.2%,
O=C(O)CNc1ccccc1,-1.25%,
CCOC(=O)[C@H](CCc1ccccc1)N[C@@H](C)C(=O)N1C(=O)N(C)C[C@H]1C(=O)O,-6.17% [at 28.3 µM],
CC(O)C(C)O (stereo not given),1.45%,

# From PubChem BioAssay (Tox21)
